Results: PubChem BioAssay AID602292 (National Center for Advancing Translational Sciences (NCATS), 2012)
The campaign covered roughly 1,300 compounds. About 380 (29%) were called active. Inconclusive results (about 37%) are left out. The call rests on the fitted dose curve; in most records, active means well fitted inhibition curve with a large enough effect; inconclusive means small, poorly fitted or top-dose-only effect; inactive means flat fitted curve, though single readings scatter. The list shows a part of the results.

molecular target: Thyrotropin receptor (Homo sapiens) (UniProt P16473); test: qHTS for antagonists of the Thyroid Stimulation Hormone Receptor: Hit Validation in Primary Screen; conditions: TSHR-expressing cells, cAMP antagonist mode; series mostly up to 58 µM; activity change, negative = inhibition: at the top concentration; further: nearly all actives have a fitted effect of over 80% in size;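 on activity change, negative = inhibition: cells stimulated with TSH at EC80 of 4 nM during compound exposure; cAMP by competitive HTRF where cellular cAMP lowers the 665 nm FRET signal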
Sequence (P16473 whole entry, looked up): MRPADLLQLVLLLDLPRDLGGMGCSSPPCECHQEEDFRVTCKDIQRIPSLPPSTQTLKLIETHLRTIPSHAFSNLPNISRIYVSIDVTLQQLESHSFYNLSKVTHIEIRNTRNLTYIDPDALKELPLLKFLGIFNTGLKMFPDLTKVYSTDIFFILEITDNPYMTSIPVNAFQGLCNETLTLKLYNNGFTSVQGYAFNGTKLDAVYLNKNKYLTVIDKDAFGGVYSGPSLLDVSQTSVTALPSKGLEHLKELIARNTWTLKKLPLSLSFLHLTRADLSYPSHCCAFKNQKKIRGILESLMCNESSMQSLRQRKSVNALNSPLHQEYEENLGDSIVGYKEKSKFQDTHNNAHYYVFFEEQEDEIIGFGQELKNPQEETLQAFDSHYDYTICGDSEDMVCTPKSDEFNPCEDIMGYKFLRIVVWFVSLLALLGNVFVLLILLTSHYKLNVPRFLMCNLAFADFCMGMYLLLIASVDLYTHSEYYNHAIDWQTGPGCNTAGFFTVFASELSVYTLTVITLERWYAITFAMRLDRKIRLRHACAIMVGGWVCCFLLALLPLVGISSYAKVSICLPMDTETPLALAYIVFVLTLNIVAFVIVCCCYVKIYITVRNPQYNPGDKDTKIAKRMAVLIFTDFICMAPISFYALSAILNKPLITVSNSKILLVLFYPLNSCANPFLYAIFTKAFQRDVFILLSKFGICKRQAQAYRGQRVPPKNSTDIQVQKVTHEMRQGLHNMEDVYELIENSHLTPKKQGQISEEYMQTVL
Method in brief: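 Competitive HTRF detected cAMP in lysates of TSHR cells, read 30 minutes after antibody and d2 addition at room temperature. Before lysis, cells had 2 hours at 37 deg C with compound plus EC80 TSH, 4nM final.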
On the % scale 0 is the no-effect control and ±100 the full control effect; potency means the concentration at half of the fitted maximal effect.

Potency, active:
O=C(COc1ccc(-c2ccccc2)cc1)Nc1cccnc1 37.9 µM
Cc1c(C(=O)Nc2ccc3c(c2)OCCO3)sc2nc(-c3ccccc3)cn12 30.1 µM
O=C(O)c1ccc(NC2=C/C(=N/S(=O)(=O)c3ccccc3)c3ccccc3C2=O)cc1 21.3 µM
C=C(C)C(=O)OCC(O)COc1ccc(C(C)(C)c2ccc(OCC(O)COC(=O)C(=C)C)cc2)cc1 (centres undefined) 21.3 µM
O=[N+]([O-])c1cc(Br)c(O)c(/C=N/Nc2nc3ccccc3s2)c1 2.39 µM
Cc1cccc(OCCCCc2c(C)n[nH]c2C)c1C 30.1 µM
CCc1cc2c(NCc3ccccc3)nc(C)nc2s1 23.9 µM
Cc1ccccc1-n1sc2cc(F)ccc2c1=O 19 µM
CCOC(=O)c1c(NC(=O)/C=C/C(=O)O)sc(C)c1-c1ccc(C)c(C)c1 23.9 µM
Brc1ccc(CNc2ccc3ncccc3c2)cc1 23.9 µM
COC(=O)c1sc(-c2ccc(Cl)cc2)cc1NC(=O)/C=C/C(=O)O 30.1 µM
CC(=O)N(C1=C(Cl)C(=O)c2ccccc2C1=O)C1CCCCC1 30.1 µM
Fc1ccc2[nH]c3c(N4CCN(Cc5ccc6c(c5)OCO6)CC4)ncnc3c2c1 23.9 µM
CN1/C(=C/C(=O)c2nc(S(C)(=O)=O)ncc2Cl)C(C)(C)c2ccccc21 21.3 µM
O=[N+]([O-])c1cccc(S(=O)(=O)Nc2nc3ccccc3nc2Nc2cccc(S(=O)(=O)N3CCCCC3)c2)c1 12 µM
CCC(=O)OCCNc1cc(Sc2nc3ccccc3[nH]2)c2nonc2c1[N+](=O)[O-] 23.9 µM
Cc1ccc(F)cc1CNC(=O)c1cc(COc2ccc3ncccc3c2)on1 21.3 µM
C/C(=N\NC(=O)c1cccc(Cl)c1)C1C(=O)c2ccccc2C1=O 12 µM
N#C/C(=N\Nc1ccc(Cl)c(Cl)c1)C(=O)C1CC1 6.01 µM
CC1CC1C(=O)N1CCN(S(=O)(=O)c2cc(C(F)(F)F)cc(C(F)(F)F)c2)CC1 (centres undefined) 30.1 µM
CC1=NN(C(N)=S)C(=O)C1N=Nc1ccc(Cl)cc1Cl (centres undefined) 30.1 µM
CCn1nc(C)cc1-c1nnc(Sc2ncc([N+](=O)[O-])s2)n1C 15.1 µM
CCOC(=O)COc1ccccc1/C=C\[N+](=O)[O-] 30.1 µM
COc1ccc(C(=O)NC2CCCc3c2cnn3-c2cccc(C)c2C)c(OC)n1 (centres undefined) 21.3 µM
C=CC(C)(C)c1c2occc2c(O)c2ccc(=O)oc12 16.9 µM
C=CS(=O)(=O)c1sc(Cl)c(N2CCOCC2)c1[N+](=O)[O-] 26.9 µM
Cc1ccc(-n2[nH]c(C)c(/C=N/Nc3ccc([N+](=O)[O-])cc3[N+](=O)[O-])c2=O)cc1 6.75 µM
COC(=O)c1ccc(NC(=O)Nc2ccc(F)c(Cl)c2)cc1 19 µM
COc1cc(/C=C(\C#N)c2nc3ccccc3s2)cc([N+](=O)[O-])c1O 7.57 µM
Cc1ccc(-c2cnc(C3CC3)o2)cc1S(=O)(=O)Nc1ccccc1 30.1 µM
N#CC(C#N)=NNc1ccc(S(=O)(=O)N2CCCCC2)cc1 3.01 µM
Cc1ccc(S(=O)(=O)/N=C2\C=C(Nc3cccc(C(=O)O)c3)C(=O)c3ccccc32)c(C)c1 30.1 µM
O=C(Nc1ccc([N+](=O)[O-])cc1Cl)c1cc(Cl)ccc1O 0.338 µM
CC(Sc1nn(-c2ccc(F)cc2)c(=S)s1)C(=O)c1c(N)n(C)c(=O)n(C)c1=O (centres undefined) 37.9 µM
Clc1c(CSc2nc3ccccc3o2)nc2ccccn12 23.9 µM
Clc1ccc(CSc2nnc(CNc3cccc(Cl)c3)o2)cc1 23.9 µM
O=C1C(Nc2ccc(O)cc2)=C/C(=N/S(=O)(=O)c2cccs2)c2ccccc21 30.1 µM
CCCCn1c(-c2csc3c2CCCC3)n[nH]c1=S 30.1 µM
CCC1CCCCN1S(=O)(=O)c1ccc(NC(=O)c2nc(S(C)(=O)=O)ncc2Cl)cc1 (centres undefined) 9.53 µM
O=C(O)c1ccc(Cl)cc1Nc1nc2cc(Cl)ccc2o1 26.9 µM
CCc1ccc(-c2cc(C)no2)cc1S(=O)(=O)N1CCN(c2ccccn2)CC1 30.1 µM
Cc1nn(Cc2ccccc2)c(C)c1NC(=O)c1noc2c1CCc1ccccc1-2 37.9 µM
O=S(=O)(Nc1ccc2cn[nH]c2c1)c1cc(Br)ccc1Br 21.3 µM
COc1ccc(C(NC(=O)c2c(F)c(F)c(F)c(F)c2F)c2ccccc2)cc1 (centres undefined) 26.9 µM
CCOc1ccc(-c2csc(/C(C#N)=C\c3ccc(O)c([N+](=O)[O-])c3)n2)cc1 6.01 µM

Activity change, negative = inhibition, inactive:
COc1ccc(CCNc2ncnc3c2[nH]c2cc(OC)c(OC)cc23)cc1OC -12.4%
CS(=O)c1ccc(-n2c(=O)n(Cc3ccccc3)c(=O)c3[nH]cnc32)cc1 (centres undefined) -2.3%
COc1cccc(OC)c1C(=O)Nc1sc2c(c1C#N)CCC2 -8.84%
CC1CCCN(S(=O)(=O)c2csc(C(N)=O)c2)C1 (centres undefined) -8.21%
Nc1ccc(C(=O)NC2CCSc3ccccc32)cc1[N+](=O)[O-] (centres undefined) -14.1%
Cn1cc(Cl)c(C(=O)N/N=C/c2ccc3c4c(cccc24)CC3)n1 -4.26%
CCOc1ccccc1/C=C/c1onc(C)c1S(=O)(=O)N1CCC(C(=O)N2CCCCCC2)CC1 -7.46%
O=C(O)c1ccc(CNC(=O)c2ccc3c(c2)C(=O)N(Cc2cccnc2)C3=O)cc1 -5.76%
CCc1ccccc1NC(=O)C1CCCN(S(=O)(=O)c2ccc3c(c2)CC(C)N3C(C)=O)C1 (centres undefined) -5.5%
Cc1ccc(CN2C(=O)c3ccccc3Sc3ccc(C(=O)NCCCN4CCOCC4)cc32)cc1 -7.23%
CCN(c1ccccc1)S(=O)(=O)c1ccc(C(=O)N(CCCN(C)C)c2nc3cc4c(cc3s2)OCO4)cc1 -7.09%
CC(=O)N1c2ccc(S(=O)(=O)NCCC(=O)Nc3ccccc3C)cc2CC1C (centres undefined) -0.317%
COCC(=O)N1CCC(n2nccc2NC(=O)c2ccccc2OC)CC1 -3.8%
CC(=O)N1c2ccc(S(=O)(=O)NCCC(=O)Nc3cccc(Cl)c3)cc2CC1C (centres undefined) -2.02%
COc1ccc(-c2cn(CCCOCc3ccccc3)nn2)cc1 -4.03%
COc1ccccc1CNS(=O)(=O)c1ccc(-n2cccn2)cc1 -5.7%
CCOC(=O)N1CCN(C(=O)CCc2ccccc2)CC1 -3%
NC(=O)CSc1oc(-c2ccco2)nc1S(=O)(=O)c1ccccc1 -12.3%
Cc1nc2ccccc2n1CC(=O)N/N=C\C=C\c1ccccc1 -4.49%
COc1ccc(Br)cc1/C=N/NC(=O)CN1CCCCC1 0.691%
CC1(C)CC(=O)c2c(nc3ccccc3c2N)C1 -10.3%
Cc1ccc(C(=O)Nc2cccc([N+](=O)[O-])c2)cc1S(=O)(=O)Nc1ccc(NC(=O)c2ccccc2)cc1 -4.06%
CC(NC(=O)c1cc(=O)[nH]c2ccccc12)c1ccc(F)cc1F (centres undefined) -4.26%
CSCCCNC(=O)c1ccc(OC2CCN(C(=O)c3cccnc3)CC2)cc1 -5.76%
CCOc1ccccc1NC(=O)C1(S(=O)(=O)c2ccc(Cl)cc2)CC1 -5.39%
Cc1nc2ccc(C(=O)Nc3ccc4nc[nH]c4c3)cc2[nH]1 -9.02%
Cc1ccccc1C(=O)Nc1nnc(SCC(=O)NC2CC2)s1 -11.8%
CCc1nnc(NS(=O)(=O)c2ccc(NC(=O)COc3ccc4ccccc4c3)cc2)s1 -8.82%
COc1cc(NS(=O)(=O)c2ccc(NC(=O)c3ccc(F)cc3)cc2)ncn1 -8.18%
CN(CC(=O)Nc1ccccc1C(F)(F)F)Cc1c(O)ccc2ccccc12 -3.28%
CCOC(=O)C1(CCOc2ccccc2)CCN(Cc2cccc(OC)c2O)CC1 1.47%
CC(C)(C)C(=O)NC(=S)NNC(=O)c1ccc(-c2ccccc2)cc1 -18.8%
CCN(C(=O)CN1C(=O)COc2ccc(S(=O)(=O)N3CCOCC3)cc21)c1ccc(OC)cc1 -2.48%
COc1ccc(CNC(=O)CCS(=O)(=O)c2cc3c(cc2Cl)NC(=O)CO3)cc1 -4.93%
CC1CC(=O)N(c2ccc(C(C)C)cc2)C(=O)C1 -1.5%
CN(C)c1ccc(NC(=O)C2C3C=CC(C3)C2C(=O)O)cc1 (centres undefined) -8.9%
O=c1[nH]c(C2CCN(S(=O)(=O)c3cccc(Cl)c3)CC2)nc2c1nnn2Cc1ccccc1 -3.4%
Cc1ccccc1N1CCN(C2CCCN(C(=O)c3cnsn3)C2)CC1 (centres undefined) -2.71%
COC(=O)CN(c1ccc(C)cc1)S(=O)(=O)c1ccc2c(c1)n(C)c(=O)c(=O)n2C -6.66%
CNc1c(NC(=O)c2ccc3c(c2)OCO3)c(=O)oc2ccccc12 -2.71%
CC(=O)N/N=C\c1ccccc1OC/C=C/c1ccccc1 -2.79%
C=CCN(c1ccccc1)S(=O)(=O)c1ccc2[nH]cc(C(=O)NCCOC)c(=O)c2c1 -10.1%
Nc1nc(SCC(=O)NCC2CCCO2)[nH]c(=O)c1NC(=O)c1ccc(F)c(F)c1 (centres undefined) -3.95%
CCN(c1ccc(OC)cc1)S(=O)(=O)c1cc(-c2cc(C)no2)ccc1C(C)C -9.45%
COCCNC(=O)CN1C(=O)c2cccc3cccc1c23 -3.72%
CCOc1ccccc1NC(=O)C(NCCc1ccc(OC)cc1)c1ccccc1 (centres undefined) -6.08%
Cc1ccc(S(=O)(=O)N2CCN(C(=O)Cc3ccsc3)CC2)c(C)c1 -0.288%
Cc1cc(C)n2c(C)nnc2c1 -0.576%
COc1ccc(S(=O)(=O)NCCc2cn3nc(C)c(C)nc3n2)cc1F -4.26%
CC(C)C(=O)Nc1c(-c2ccc(Cl)cc2)c(=O)c2ccccc2n1C -7.38%
Cc1ccc(S(=O)(=O)N2CCN(C(=O)CCn3cncn3)CC2)cc1 -0.576%
COc1ccc(-n2nc(C(=O)NCC(=O)Nc3cc(OC)c(OC)c(OC)c3)c3ccccc3c2=O)cc1OC -8.07%
COc1ccccc1N1CCN(C(=O)CCC(=O)N2CCN(c3ccc(F)cc3)CC2)CC1 -12.6%
N#CC1=C(C2CC2)CC(c2ccccc2)C(C#N)=C1N (centres undefined) -3.77%
